In the supplement of paper PMC9801561:
± gives the standard deviation of the averaged measurements.

Experiments:
[1] = system: Escherichia coli Nissle 1917; experiment: area under OmniLog respiration curve over 48 h (OmniLog units x h); higher = more growth / nutrient utilisation; extreme values may be limits of the assay; details: incubation: 48 h, 37 °C
[2] = system: Escherichia coli Nissle 1917; experiment: DuctApe activity index of respiration/growth curve (0 no growth to 9 maximum) (index 0-9); higher = more growth / nutrient utilisation, active = 3 or more; extreme values may be limits of the assay; details: incubation: 48 h, 37 °C
[3] = nutrient role: C-Source, carbohydrate
[4] = nutrient role: sole sulfur source (pyruvate carbon)
[5] = nutrient role: C-Source, carboxylic acid
[6] = nutrient role: sole phosphorus source (pyruvate carbon)
[7] = nutrient role: sole nitrogen source (pyruvate carbon)
[8] = nutrient role: C-Source, alcohol
[9] = nutrient role: C-Source, amino acid
[10] = nutrient role: N-Source, inorganic
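Wherever DuctApe activity index of respiration/growth curve (0 no growth to 9 maximum) is given: biolog PM4 phosphorus and sulfur plates, tetrazolium violet dye reduction read in the OmniLog every 15 min, kinetic curves scored by DuctApe, each plate run in triplicate.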

OCC1(O)OC[C@@H](O)[C@@H](O)[C@H]1O (stereo partly drawn) [D-Psicose]
area under OmniLog respiration curve [1, 3]: 3500 ± 700
DuctApe activity index [2, 3]: 4 (active)

N[C@@H](CSCSC[C@H](N)C(=O)O)C(=O)O [L-Djenkolic acid]
area under OmniLog respiration curve [1, 4]: 7730 ± 190
DuctApe activity index [2, 4]: 8 (active)

O=S1(=O)CCCC1 [Tetramethylene Sulfone]
area under OmniLog respiration curve [1, 4]: 615 ± 500
DuctApe activity index [2, 4]: 0 (inactive)

OC[C@@H]1OC(O)[C@@H](O)[C@H](O)[C@H]1O (stereo partly drawn) [L-Glucose]
area under OmniLog respiration curve [1, 3]: 29.9 ± 43
DuctApe activity index [2, 3]: 0 (inactive)

O=C(O)[C@H](O)[C@@H](O)[C@H](O)[C@H](O)CO[C@H]1O[C@H](CO)[C@H](O)[C@H](O)[C@H]1O [Melibionic acid]
area under OmniLog respiration curve [1, 3]: 6790 ± 140
DuctApe activity index [2, 3]: 7 (active)

O=C(O)[C@H]1OC(O)[C@H](O)[C@@H](O)[C@@H]1O (stereo partly drawn) [D-Glucuronic acid]
area under OmniLog respiration curve [1, 5]: 10000 ± 950
DuctApe activity index [2, 5]: 9 (active)

OC[C@H]1O[C@@H](Oc2ccc(O)cc2)[C@H](O)[C@@H](O)[C@@H]1O [Arbutin]
area under OmniLog respiration curve [1, 3]: 4.72
DuctApe activity index [2, 3]: 0 (inactive)

O=C1O[C@H](CO)[C@@H](O)[C@H]1O [D-Ribono-1,4-Lactone]
area under OmniLog respiration curve [1, 5]: 4.72
DuctApe activity index [2, 5]: 0 (inactive)

NC(=O)OP(=O)(O)O [Carbamyl Phosphate]
area under OmniLog respiration curve [1, 6]: 9480 ± 480
DuctApe activity index [2, 6]: 9 (active)

OCc1ccccc1O[C@@H]1O[C@H](CO)[C@@H](O)[C@H](O)[C@H]1O [Salicin]
area under OmniLog respiration curve [1, 3]: 4.72
DuctApe activity index [2, 3]: 0 (inactive)

NCCCC[C@@H](N)C(=O)O [D-Lysine]
area under OmniLog respiration curve [1, 7]: 23.1 ± 23
DuctApe activity index [2, 7]: 0.667 (inactive)

NC(=O)C[C@@H](N)C(=O)O [D-Asparagine]
area under OmniLog respiration curve [1, 7]: 1420 ± 780
DuctApe activity index [2, 7]: 2.33 (inactive)

NCCO [2-Aminoethanol]
area under OmniLog respiration curve [1, 8]: 149 ± 200
DuctApe activity index [2, 8]: 0 (inactive)

OC[C@H]1O[C@H](O[C@H]2[C@H](O)[C@@H](O)[C@@H](O[C@H]3[C@H](O)[C@@H](O)C(O)O[C@@H]3CO)O[C@@H]2CO)[C@H](O)[C@@H](O)[C@@H]1O (mixture of isomers) [Maltotriose]
area under OmniLog respiration curve [1, 3]: 8540 ± 380
DuctApe activity index [2, 3]: 8 (active)

O[C@@H]1[C@H](O)[C@H](O)CO[C@H]1O [D-Ribose]
area under OmniLog respiration curve [1, 3]: 9520 ± 880
DuctApe activity index [2, 3]: 8.67 (active)

O=C(O)[C@]1(O)C[C@@H](O)[C@@H](O)[C@H](O)C1 [Quinic acid]
area under OmniLog respiration curve [1, 5]: 4.72
DuctApe activity index [2, 5]: 0 (inactive)

C[N+](C)(C)CC(O)CC(=O)[O-] (racemic) [D,L-Carnitine]
area under OmniLog respiration curve [1, 5]: 5.03 ± 0.54
DuctApe activity index [2, 5]: 0 (inactive)

Nc1nc2[nH]cnc2c(=O)[nH]1 [Guanine]
area under OmniLog respiration curve [1, 7]: 27.5 ± 39
DuctApe activity index [2, 7]: 0 (inactive)

O=C(O)CC[C@@H](C(=O)O)N1C(=O)c2ccccc2C1=O [N-Phthaloyl-L-Glutamic acid]
area under OmniLog respiration curve [1, 7]: 4540 ± 1100
DuctApe activity index [2, 7]: 6 (active)

Oc1nc(O)c2nc(O)[nH]c2n1 [Uric acid]
area under OmniLog respiration curve [1, 7]: 986 ± 490
DuctApe activity index [2, 7]: 2.33 (inactive)

OC[C@@H](O)[C@@H](O)[C@H](O)[C@H](O)CO [D-Mannitol]
area under OmniLog respiration curve [1, 3]: 7850 ± 650
DuctApe activity index [2, 3]: 7.67 (active)

Nc1nc2c(ncn2[C@@H]2O[C@H](CO)[C@@H](O)[C@H]2O)c(=O)[nH]1 [Guanosine]
area under OmniLog respiration curve [1, 7]: 442 ± 580
DuctApe activity index [2, 7]: 0.333 (inactive)

N[C@@H](CCC(=O)N[C@@H](CS)C(=O)NCC(=O)O)C(=O)O [Glutathione]
area under OmniLog respiration curve [1, 4]: 1690 ± 30
DuctApe activity index [2, 4]: 5 (active)

C[C@@H](O)[C@H](O)[C@H](O)[C@@H](O)C=O [D-Fucose]
area under OmniLog respiration curve [1, 3]: 21 ± 25
DuctApe activity index [2, 3]: 0 (inactive)

Nc1nc2c(ncn2[C@@H]2O[C@H](CO)[C@@H](O)[C@H]2OP(=O)(O)O)c(=O)[nH]1 [Guanosine 2`-Monophosphate]
area under OmniLog respiration curve [1, 6]: 9820 ± 820
DuctApe activity index [2, 6]: 9 (active)

Nc1ncnc2c1ncn2[C@@H]1O[C@@H]2COP(=O)(O)O[C@H]2[C@H]1O [Adenosine 3`,5`-Cyclic Monophosphate]
area under OmniLog respiration curve [1, 6]: 5670 ± 1300
DuctApe activity index [2, 6]: 6.67 (active)

C[C@H](O)[C@@H](N)C(=O)O [D-Threonine]
area under OmniLog respiration curve [1, 9]: 291 ± 470
DuctApe activity index [2, 9]: 0.667 (inactive)

O=C(CO)CO [Dihydroxyacetone]
area under OmniLog respiration curve [1, 8]: 6280 ± 820
DuctApe activity index [2, 8]: 7 (active)

NCC(=O)N1CCC[C@H]1C(=O)O
area under OmniLog respiration curve [1, 9]: 7860 ± 920
DuctApe activity index [2, 9]: 8 (active)

O=NO [Nitrite]
area under OmniLog respiration curve [1, 10]: 122 ± 150
DuctApe activity index [2, 10]: 0.667 (inactive)
